From PubChem BioAssay (NCI)
The panel holds about 79,000 compounds, 15% with a hit somewhere; the sample as a whole holds those more often. Cut-off read from the data, not from the text of the source: active = growth inhibition above about 70%; inactive = the rest.

Columns and labels:
[1] = NCI Yeast Anticancer Drug Screen. Data for the rad50 strain (AID 155);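 note: 0% = growth of vehicle-only cultures of the same strain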; conditions: S. cerevisiae rad50 strain growth inhibition; at 50.0 µM; hits give high values
How it was run: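 Vehicle-treated cultures provide the reference for the growth inhibition reported for compound-exposed, repair-deficient yeast.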

[2] = NCI Yeast Anticancer Drug Screen. Data for the mec2-1 strain (AID 157); conditions: S. cerevisiae mec2-1 strain, at 50.0 µM, hits give high values
How it was run: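 Yeast mec2-1 mutant treated with compound. Readout: growth inhibition vs vehicle controls.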

[3] = NCI Yeast Anticancer Drug Screen. Data for the sgs1 mgt1 strain (AID 161);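 note: 0% = growth of cultures given vehicle only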; conditions: S. cerevisiae sgs1 mgt1 strain, at 50.0 µM, hits give high values
How it was run: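 Mutant yeast exposed to compound; growth scored against vehicle-only wells.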

[4] = NCI Yeast Anticancer Drug Screen. Data for the cln2 rad14 strain (AID 165);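 note: 0% = growth equal to vehicle treated cultures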; conditions: S. cerevisiae cln2 rad14 strain, at 50.0 µM, hits give high values
How it was run: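 cln2 rad14 yeast strain; compound exposure; growth inhibition read vs vehicle controls.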

[5] = NCI Yeast Anticancer Drug Screen. Data for the bub3 strain (AID 167); conditions: S. cerevisiae bub3 mutant strain, at 50.0 µM, hits give high values
How it was run: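 Mutant yeast screening strain plus compound; vehicle-treated cultures serve as the 0% inhibition reference.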

[6] = NCI Yeast Anticancer Drug Screen. Data for the mlh1 rad18 strain (AID 175); conditions: S. cerevisiae mlh1 rad18 strain growth inhibition; at 50.0 µM; hits give high values
How it was run: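 Yeast w/ defined DNA-repair lesions; compound exposure; growth vs vehicle controls → % inhibition.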

Measured: growth inhibition

COc1cccc(Cc2c3cc(OC)ccc3cc[n+]2C)c1
inactive: [1] 33.3% | [2] 10.8% | [3] 34.2% | [4] 27.7% | [5] 59% | [6] 52.7%

N#CSC1CCCCC1SC#N (stereo not given)
inactive: [1] 11.3% | [2] 5.8% | [3] 7.35% | [4] -13.7% | [5] -2.55% | [6] 5.6%

CCNC(=O)C1Cc2ccccc2N(CC)C1 (stereo not given)
inactive: [1] -13.4% | [2] -6.65% | [3] -0.75% | [4] -12.2% | [5] -1.9% | [6] 2.75%

Cc1ccccc1[B-]12OCC[N+]1(CNC(=O)c1ccccc1O)CCO2 (stereo not given)
inactive: [1] 26% | [2] -2.1% | [3] 3.5% | [4] 16.6% | [5] 1.35% | [6] 8.5%

C=CCOc1cc(NC(=S)c2ccoc2C)ccc1OC
inactive: [1] -17.4% | [2] -3.15% | [3] -10% | [4] -2.7% | [5] -3.35% | [6] -52.9%

c1ccc2c(c1)ccc1ccc3ocnc3c12
inactive: [1] 6.45% | [2] -0.95% | [3] -3.15% | [4] -6.6% | [5] 9.15% | [6] 10%

CCOC(=O)/C(Cc1nc2ccccc2[nH]c1=O)=N\O
inactive: [1] -0.5% | [2] 9.95% | [3] 5.65% | [4] 50.4% | [5] -4.45% | [6] 7.7%

c1ccc(CSc2nc3ccccc3nc2-c2cccs2)cc1
inactive: [1] -48.7% | [2] -51.9% | [3] -34.5% | [4] -1.85% | [5] -51.9% | [6] -29.8%

CN1C(=O)N(C)C(=O)C(C)(NS(=O)(=O)c2ccc(NC(=O)CCC(=O)O)cc2)C1=O
inactive: [1] 17.6% | [2] 11.6% | [3] 12.2% | [4] 16.1% | [5] 0.95% | [6] 24.3%

Nc1ccc(C(=O)NN2C(=O)C(Cl)C2c2cc(Br)ccc2O)cc1 (stereo not given)
inactive: [1] 29.1% | [2] 11.6% | [3] 30.7% | [4] -32.1% | [5] 29.1% | [6] 10.8%

Cc1c(O)cccc1C(=O)C[n+]1ccccc1
inactive: [1] 3.85% | [2] -8% | [3] 10.8% | [4] -24.9% | [5] -6.9% | [6] 1.25%

COC(=O)c1ccccc1C1CN=NC12Cc1ccc3c(c1C2=O)CCC3 (stereo not given)
inactive: [1] -0.85% | [2] -3.55% | [3] 1.75% | [4] -7.3% | [5] 7.1% | [6] 16.7%

O=C1CCC2=C(N1)C(=O)C=CC2=O
inactive: [1] 1.8% | [2] 13.2% | [3] -13.2% | [4] -32% | [5] -8.35% | [6] 10.9%

O=C1Nc2ccccc2C1O (stereo not given)
inactive: [1] 7.15% | [2] 3.3% | [3] -37.5% | [4] -17.7% | [5] 11.1% | [6] -4.2%

Oc1ccccc1/C=N/n1cnnc1
inactive: [1] 8.55% | [2] 12.2% | [3] -3.5% | [4] -4.85% | [5] -10.3% | [6] -19.2%

CC(=O)NCC(=O)O
inactive: [1] 3.7% | [2] -8.75% | [3] -35.1% | [4] -7.1% | [5] -9.6% | [6] -10.1%

C=CCSc1nc2c(=O)n(C)c(=O)n(C)c2n1C
inactive: [1] -11.3% | [2] -3.55% | [3] -6.85% | [4] -27.3% | [5] -6.8% | [6] 7.15%

O=C(C[n+]1cccc(C(=O)Nc2ccccc2)c1)Nc1ccc(Cl)cc1
inactive: [1] -2.65% | [2] -0.7% | [3] -2.35% | [4] 0.35% | [5] 6.7% | [6] 7.35%

CCCCNc1nc2c(=O)n(C)c(=O)n(C)c2s1
inactive: [1] -6.3% | [2] -0.6% | [3] -3.1% | [4] -17.4% | [5] -5.9% | [6] 9.75%

CC1=NOC2(C1)C(=O)Nc1ccccc12 (stereo not given)
inactive: [1] 23.2% | [2] 9.5% | [3] 8.55% | [4] 11.3% | [5] 2.85% | [6] 18.4%

O=C(O)CCC(=O)Nc1ccc(F)cc1
inactive: [1] 9.9% | [2] 26.6% | [3] 4.7% | [4] -86.3% | [5] 7.3% | [6] 1%

CN(C)CCCn1cnc2cc(Cl)c(Cl)cc21
inactive: [1] 0.2% | [2] -6.4% | [3] -21% | [4] -0.8% | [5] 9.95% | [6] -0.15%

CSCCC(NCc1c(O)ccc2ccc(=O)oc12)C(=O)O (stereo not given)
inactive: [1] -35.6% | [2] -9.1% | [3] -27.9% | [4] 7.45% | [5] 0.95% | [6] -38%

CC(C)C1CCC(C)(C(=O)Oc2ccccc2-c2ccccc2)C1 (stereo not given)
inactive: [1] 13.1% | [2] 23.4% | [3] 9.75% | [4] -11.6% | [5] 22.2% | [6] 13.6%

Cc1ccc(N=C2c3cc([N+](=O)[O-])ccc3-c3ccc([N+](=O)[O-])cc32)cc1
inactive: [1] 15.1% | [2] -10.1% | [3] 0.35% | [4] -18.1% | [5] -4% | [6] -2.25%

CCCCCCCCC(=O)O (tested in a mixture with another compound)
inactive: [1] 2.3% | [2] 6.75% | [3] 9.95% | [4] 12.7% | [5] 2.85% | [6] 29.1%

CC(=O)Nc1cccc2[nH]c(=O)c3ccccc3c12
inactive: [1] 3.4% | [2] -6.4% | [3] -5.8% | [4] -19.3% | [5] -16.9% | [6] 4.55%

O=C(O)C1=NN(c2cc(Cl)c(S(=O)(=O)O)cc2Cl)C(=O)C1
inactive: [1] -33.2% | [2] -45.1% | [3] -14.1% | [4] 6.1% | [5] -5.85% | [6] -32.9%

O=S(Nc1ccc(Br)cc1)c1ccccc1 (stereo not given)
inactive: [1] -3.5% | [2] -0.35% | [3] 5.65% | [4] -8.2% | [5] 3.4% | [6] 1.55%

C=CCOC(=O)COC(=O)C(C)(C)OC(C)=O
inactive: [1] -3.35% | [2] 10.3% | [3] -1.7% | [4] 10.9% | [5] 12.6% | [6] -5.9%

Cc1nc(N)nc2c1CCC(=O)N2
inactive: [1] 11.7% | [2] 7.6% | [3] -3.1% | [4] -37.6% | [5] 0.65% | [6] 1.7%

O=c1sc2ccccc2n1CCN(CCn1c(=O)sc2ccccc21)c1ccccc1
inactive: [1] 39.7% | [2] -7.75% | [3] 13.6% | [4] -45.5% | [5] 1.65% | [6] 14.2%

CC1=CCC(C#N)N(C)C1c1ccccc1 (stereo not given)
inactive: [1] 2% | [2] -5.25% | [3] -13.4% | [4] -48.1% | [5] -12.3% | [6] 8.85%

CC12CCC(/C(=C/N3CCCCC3)C1=O)C2(C)C (stereo not given)
inactive: [1] 12.8% | [2] 10.2% | [3] 1.75% | [4] -17.8% | [5] 22.4% | [6] 5.05%

COC(=O)c1c2c(cc3c1CC1(Cc4cc5c(c(C(C)=O)c4C1)CCC5)C3)CCC2 (stereo not given)
inactive: [1] -34.1% | [2] -15.5% | [3] -63.8% | [4] -4.1% | [5] -20.7% | [6] -41.5%

CCN(CC)c1nc(C(N)=O)c([N+](=O)[O-])c(N(CC)CC)n1
inactive: [1] -9.7% | [2] -3.4% | [3] 14.1% | [4] -14.2% | [5] -17.9% | [6] -0.5%

CC(C)(O)C(O)COc1c2c(cc3oc(=O)ccc13)OCO2 (stereo not given)
inactive: [1] 26.3% | [2] 3.5% | [3] 18.9% | [4] -1.35% | [5] 31.9% | [6] 25.6%

CN(C)c1ccc(N=O)c(O)c1
inactive: [1] -3.35% | [2] -6.45% | [3] -63% | [4] 13.6% | [5] -15.8% | [6] 3%

CCC(C#N)NC(=O)NC(C#N)CC (stereo not given)
inactive: [1] 0.75% | [2] 14.6% | [3] -9.7% | [4] -1.6% | [5] -16.9% | [6] -42.1%

O=C(CCc1ccc(O)c(O)c1)NCCc1cc(O)cc(OCc2ccccc2)c1
inactive: [1] 9.45% | [2] -6.65% | [3] -10.6% | [4] -19.1% | [5] -44.3% | [6] -73.5%
